Assay results reported in PubChem BioAssay (Tox21).
Results filed as inconclusive are left out. Activity calls are given as the source filed them. Unless noted, calls come from the whole dose curve; as a rule, active = well fitted curve in the direction sought with a large enough effect in the repeat runs; inconclusive = weak or mixed curves; inactive = no such curve, though single readings can be large; an effect the other way counts as inactive or inconclusive.

Assays:
[1] = qHTS assay to identify small molecule agonists of the vitamin D receptor (VDR) signaling pathway - cell viability counter screen (AID 743224); note: series mostly up to about 63 µM; nearly all actives have a fitted effect of over 50% in size
In short: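 In parallel with the bla FRET readout, cytotoxicity toward VDR-bla cells after 16 h compound exposure was assessed by CellTiter-Glo, with luminescence recorded after a 30 min room-temperature incubation.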

[2] = qHTS assay to identify small molecule agonists of the NFkB signaling pathway (AID 1159509; active = well fitted curve in the direction sought with a large enough effect in the signal ratio in the repeat runs, not every such curve was filed as active; the % refers to the signal ratio; note: series mostly up to about 61 µM)
In short: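 Beta-lactamase reporter assay run in quantitative high-throughput format on an NF-kB-responsive ME-180 line, with 5 hr compound treatment and a FRET-based blue/green fluorescence readout.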

[3] = qHTS assay to identify small molecule agonists of the NFkB signaling pathway - cell viability counter screen (AID 1159515; calls by dose curve; note: series mostly up to about 61 µM; nearly all actives have a fitted effect of over 55% in size)
In short: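 Plate 2,000 NFkB-bla ME-180 cells/well; incubate overnight. Add compounds, 5 hr at 37 C. Add FRET substrate, 1.5 hr RT. Add CellTiter-Glo, 30 min RT; read luminescence.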

[4] = qHTS assay to identify small molecule agonists of the endoplasmic reticulum stress response signaling pathway (AID 1159516; active = well fitted activation curve with a large enough effect in the signal ratio in the repeat runs, not every such curve was filed as active; the % refers to the signal ratio)
In short: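 Beta-lactamase expression from the ER stress response element in HeLa reporter cells is quantified with the LiveBLAzer B/G FRET substrate, read at 405 nm excitation after 2 hr at room temperature, following 5 hr compound treatment at 37 C.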

[5] = qHTS assay to identify small molecule agonists of the endoplasmic reticulum stress response signaling pathway - cell viability counter screen (AID 1159517; calls by dose curve; note: series mostly up to about 61 µM; nearly all actives have a fitted effect of over 50% in size)
In short: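 After overnight attachment, ESRE-bla HeLa cells were treated with Tox21 library compounds for 5 hr. CellTiter-Glo luminescence, read 30 min post-addition at room temperature, reported viability.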

[6] = qHTS assay to identify small molecule antagonists of the retinoid-related orphan receptor gamma (ROR-gamma) signaling pathway - cell viability counter screen (AID 1159520); note: nearly all actives have a fitted effect of over 50% in size
In short: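 Cytotoxicity was read from cellular ATP (CellTiter-Glo luminescence) after 16 hr at 37 C with 1 uM doxycycline induction. The inducer was added 2 hr after compound transfer to Tet-on ROR gamma CHO cells.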

[7] = target: Nuclear receptor ROR-gamma (Homo sapiens) (UniProt P51449); assay: qHTS assay to identify small molecule antagonists of the retinoid-related orphan receptor gamma (ROR-gamma) signaling pathway (AID 1159521;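 note: CHO cells with doxycycline inducible ROR-gamma driving an RORE luciferase reporter; top concentration of the series differs between compounds; nearly all actives have a fitted effect of over 50% in size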)
In short: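 Test compounds were applied to Tet-on RORγ CHO cells 2 h ahead of doxycycline hyclate (1 uM final). Luciferase reporter activity was quantified by luminescence after 16 h at 37 C and 5% CO2.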

[8] = qHTS assay to identify small molecule agonists of the AP-1 signaling pathway - cell viability counter screen (AID 1159525; calls by dose curve; note: nearly all actives have a fitted effect of over 55% in size)
In short: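 Intracellular ATP by Cell Titer Glo luminescence (30 min, RT) in the same ME-180 AP-1-bla wells after the 5 h compound exposure at 37 °C. Normalised to tetra n-octyl ammonium bromide and DMSO controls.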

[9] = qHTS assay to identify small molecule agonists of the AP-1 signaling pathway (AID 1159526; calls by dose curve)
[10] = target: Retinoic acid receptor RXR-alpha (Homo sapiens) (UniProt P19793); assay: qHTS assay to identify small molecule agonists of the RXR signaling pathway (AID 1159527; calls by dose curve; note: nearly all actives have a fitted effect of over 35% in size)
Retinoic acid receptor RXR-alpha (Homo sapiens), sequence (P19793 whole entry, looked up): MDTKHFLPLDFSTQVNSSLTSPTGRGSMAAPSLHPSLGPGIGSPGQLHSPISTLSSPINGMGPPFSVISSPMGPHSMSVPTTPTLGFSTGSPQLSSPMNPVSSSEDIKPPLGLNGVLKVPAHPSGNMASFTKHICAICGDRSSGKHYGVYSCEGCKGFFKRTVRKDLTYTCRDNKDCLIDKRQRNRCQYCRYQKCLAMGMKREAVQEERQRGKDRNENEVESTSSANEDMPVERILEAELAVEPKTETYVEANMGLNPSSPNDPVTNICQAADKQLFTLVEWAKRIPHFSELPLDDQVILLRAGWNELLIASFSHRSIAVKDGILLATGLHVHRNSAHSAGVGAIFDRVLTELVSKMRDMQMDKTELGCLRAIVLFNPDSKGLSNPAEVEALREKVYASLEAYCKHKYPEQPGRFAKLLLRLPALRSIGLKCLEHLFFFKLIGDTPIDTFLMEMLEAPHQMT
In short: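 Using 9-cis retinoic acid as the reference agonist, chemicals were tested in HEK 293T cells […] for 16 hr; substrate loading lasted 2 hr at room temperature.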

[11] = qHTS assay to identify small molecule agonists of the RXR signaling pathway - cell viability counter screen (AID 1159529)
In short: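 Compounds dissolved in DMSO were pinned onto HEK 293T cells carrying a beta-lactamase reporter under RXR-alpha control and incubated 16 hr. Cytotoxicity was then quantified by CellTiter-Glo luminescence.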

[12] = qHTS assay to identify small molecule antagonists of the retinoid acid receptor (RAR) signaling pathway - cell viability counter screen (AID 1159551); note: nearly all actives have a fitted effect of over 35% in size
In short: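 Viability of C3RL4 cells is quantified from ATP by luminescence after 6 h treatment at 37 C with compounds and 1 uM retinol.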

[13] = qHTS assay to identify small molecule antagonists of the estrogen related receptor (ERR) signaling pathway from Tox21 library - cell viability counter screen (AID 1224834); note: nearly all actives have a fitted effect of over 30% in size
In short: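 In this quantitative HTS format, ERR cells receive compounds in DMSO and are incubated for 17.5 h at 37 C. Live-cell protease activity is then detected with CellTiter-Fluor.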

[14] = qHTS assay to identify small molecule antagonists of the vitamin D receptor (VDR) signaling pathway - cell viability counter screen (AID 743225); note: nearly all actives have a fitted effect of over 50% in size
In short: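 Compounds were pinned onto VDR-bla HEK 293T cells together with 1-alpha,25-dihydroxyvitamin D3 at 3 nM final. After 16 h at 37C and 5% CO2 plus the reporter readout, cell viability was measured by CellTiter-Glo luminescence (30 min, room temperature).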

[15] = qHTS assay to identify small molecule antagonists of the estrogen related receptor (ERR) signaling pathway - cell viability counter screen (AID 1224818);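 note: series mostly up to about 46 µM; viability measured after 17.5 h of compound exposure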
In short: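 Cytotoxicity check run alongside the ERR antagonist screen: cells exposed to test compounds 17.5 h at 37 C, viability taken as CellTiter-Fluor fluorescence intensity.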

[16] = qHTS assay to identify small molecule antagonists of the retinoic acid receptor (RAR) signaling pathway (AID 1159552; note: nearly all actives have a fitted effect of over 50% in size)
In short: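 Test chemicals and DMSO controls were pin-transferred onto C3RL4 cells a day after seeding; retinol (1 uM final) followed at once. Luminescent reporter output was quantified after 6 hr of co-incubation and 30 min with detection reagent.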

[17] = qHTS assay to identify small molecule agonists of the retinoic acid receptor (RAR) signaling pathway (AID 1159553)
In short: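 Compounds dissolved in DMSO were pinned onto C3RL4 cells seeded the previous day, and plates were held 6 hr at 37 C. RARE-driven luciferase output was then read by luminescence.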

Measured: Potency

CC/C=C\CC1=C(C)CCC1=O
not listed: [14] | [15] | [16] | [17]
inactive: all other assays above

COCCOC(=O)C1=C(C)NC(C)=C(C(=O)OC(C)C)C1c1cccc([N+](=O)[O-])c1 (stereo unspecified)
not listed: [13] | [16] | [17]
inactive: all other assays above

ClCCCl
not listed: [15] | [16] | [17]
inactive: all other assays above

O=C(CS(=O)Cc1ccco1)NC/C=C\COc1cc(CN2CCCCC2)ccn1 (stereo unspecified)
not listed: [13] | [15] | [16] | [17]
inactive: all other assays above

O=C(c1ccc(O)cc1)c1ccc(O)c(O)c1O
not listed: [13] | [15] | [16] | [17]
inactive: all other assays above

CCCCNC1CC(C)(C)NC(C)(C)C1
not listed: [13] | [15] | [16] | [17]
inactive: all other assays above

Cc1ccc2ccc(Cl)cc2n1
not listed: [10] | [15]
inactive: all other assays above

CN(C)c1ccc(C=O)cc1
not listed: [13] | [15] | [16] | [17]
inactive: all other assays above

CCCCCOC(=O)CCC
not listed: [10] | [15] | [17]
inactive: all other assays above

CC(C)c1ccc2cc(C(C)C)ccc2c1
not listed: [15] | [16] | [17]
inactive: all other assays above

CC(=O)N[C@@H](CCC(=O)O)C(=O)O
not listed: [13] | [15] | [16] | [17]
inactive: all other assays above

OCCC(F)(F)C(F)(F)C(F)(F)C(F)(F)C(F)(F)C(F)(F)C(F)(F)C(F)(F)F
not listed: [13] | [15] | [16] | [17]
inactive: all other assays above

CNC(=O)[C@H]1O[C@@H](n2cnc3c(NCc4cc(Cl)ccc4OCc4cc(C)no4)ncnc32)[C@H](O)[C@@H]1N
not listed: [15] | [16] | [17]
inactive: all other assays above

CCOC(=O)/C=C/c1ccccc1
not listed: [13] | [14] | [15] | [16] | [17]
inactive: all other assays above

CCc1ccc(C=O)cc1
not listed: [15] | [16] | [17]
inactive: all other assays above

O=C1CC(c2ccc(Cl)cc2)CC(=O)N1
not listed: [13] | [15] | [16] | [17]
inactive: all other assays above

O=C1CCCC(=O)O1
not listed: [10] | [15] | [17]
inactive: all other assays above

O=C(OCC(COC(=O)c1cccnc1)(COC(=O)c1cccnc1)COC(=O)c1cccnc1)c1cccnc1
not listed: [15] | [16] | [17]
inactive: all other assays above

COc1cc2c(cc1OC)[C@@H]1CC(=O)[C@@H](CC(C)C)CN1CC2
not listed: [13] | [15] | [16] | [17]
inactive: all other assays above
